The values below come from PubChem BioAssay (NCI).

Several values for one entry are separate records, joined by “and”; a condition that tells them apart may be missing. Equal values may be shown once. Compounds without any hit were thinned out: in the full panel of roughly 83,000, 20% have a hit.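 Growth was measured after 48 h exposure to one concentration of compound in 96-well plates. Values under 10 count as active.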 Activity calls are given as the source filed them.

Among the test systems are HT29 colon; SNB-75 CNS; U251 CNS; PC-3 prostate; SK-MEL-5 melanoma; UACC-62 melanoma; LOX IMVI melanoma; SK-MEL-28 melanoma; SK-MEL-2 melanoma; EKVX NSCLC; SN12C renal; UO-31 renal; TK-10 renal; ACHN renal; CAKI-1 renal; A498 renal; CCRF-CEM leukemia; MOLT-4 leukemia; SNB-19 CNS.
Holding throughout (assay): NCI-60 one-dose screen, 48 h (100 = growth as untreated, 0 = no growth, -100 = all killed)
Holding throughout (settings): 10 µM unless noted

In the case of `NS(=O)(=O)c1cc2c(cc1Cl)NC(C(Cl)Cl)NS2(=O)=O` (stereo not drawn), the growth in the assay with HT29 colon is 101% (inactive) and 114% (inactive); with SNB-75 CNS, 77.7% (inactive) and 114% (inactive); in the assay on U251 CNS it was 86.5% (inactive) and 104% (inactive); with PC-3 prostate, 99% (inactive) and 99.8% (inactive); in the assay on SK-MEL-5 melanoma, 99.7% (inactive) and 102% (inactive); with UACC-62 melanoma, 103% (inactive). In addition, the growth in the assay with LOX IMVI melanoma is 98.6% (inactive) and 99.9% (inactive); with SK-MEL-28 melanoma, 99.8% (inactive) and 115% (inactive); with SK-MEL-2 melanoma, 104% (inactive) and 135% (inactive); in the assay on EKVX NSCLC, 89.3% (inactive) and 110% (inactive); in the assay on SN12C renal, 93.2% (inactive) and 103% (inactive); with UO-31 renal, 90.7% (inactive) and 87.4% (inactive). The growth is 98.5% (inactive) and 121% (inactive) with TK-10 renal; 96.7% (inactive) and 92.4% (inactive) in the assay with ACHN renal; 98.8% (inactive) and 95.4% (inactive) with CAKI-1 renal; 97.6% (inactive) and 96.2% (inactive) with A498 renal; 89.2% (inactive) and 92.5% (inactive) with CCRF-CEM leukemia; 95.1% (inactive) and 92.4% (inactive) in the assay with MOLT-4 leukemia.
`CCOc1ccc2c(S(=O)(=O)O)cccc2c1[N+](=O)[O-]`: the growth in the assay with HT29 colon is 105% (inactive) and 117% (inactive); with SNB-75 CNS, 85.7% (inactive) and 93.8% (inactive); in the assay with SNB-19 CNS it was 108% (inactive) and 112% (inactive); in the assay with U251 CNS, 101% (inactive) and 99.9% (inactive); in the assay on PC-3 prostate, 93.4% (inactive) and 87.4% (inactive); in the assay on SK-MEL-5 melanoma, 108% (inactive). The growth in the assay on UACC-62 melanoma is 101% (inactive) and 110% (inactive); with LOX IMVI melanoma, 105% (inactive) and 102% (inactive); in the assay with SK-MEL-2 melanoma it was 117% (inactive) and 109% (inactive); in the assay on EKVX NSCLC, 99.2% (inactive) and 88.5% (inactive); in the assay with SN12C renal, 106% (inactive) and 103% (inactive); with TK-10 renal it was 104% (inactive) and 126% (inactive). Also, the growth was 103% (inactive) and 105% (inactive) in the assay on ACHN renal; 87% (inactive) and 96.1% (inactive) with CAKI-1 renal; 95% (inactive) and 116% (inactive) with A498 renal; 90.6% (inactive) and 107% (inactive) in the assay with CCRF-CEM leukemia; 86.8% (inactive) and 96.4% (inactive) with MOLT-4 leukemia.
`C/C=C1\NC(=O)[C@H]2CSSCCC=C[C@H](CC(=O)N[C@H](C(C)C)C(=O)N2)OC(=O)[C@H](C(C)C)NC1=O`: the growth in the assay with UACC-62 melanoma was -83.2% [0.1 µM] (active) and -98.1% [0.1 µM] (active); in the assay on TK-10 renal, -93% [0.1 µM] (active) and -98.3% [0.1 µM] (active).
On to `CCNC(=O)Nc1ccc(-c2nc3c(c(N4CCOC[C@@H]4C)n2)CCN(C2COC2)C3)cc1`, for which the growth in the assay on HT29 colon is 49.7% (inactive) and 15.9% (inactive); in the assay with SNB-75 CNS it was 22.9% (inactive) and -33.2% (active); in the assay with U251 CNS, 55.9% (inactive) and 7.52% (active); in the assay on PC-3 prostate, 26.6% (inactive) and 12.6% (inactive); in the assay with SK-MEL-5 melanoma, 22.4% (inactive) and -26.4% (active); in the assay on UACC-62 melanoma, 9.26% (active) and -20.5% (active). The growth in the assay on SK-MEL-28 melanoma was 25.1% (inactive) and -5.25% (active); in the assay with SK-MEL-2 melanoma it was 41.7% (inactive); in the assay with EKVX NSCLC it was 46.8% (inactive) and 17.4% (inactive); with SN12C renal, 36.1% (inactive) and 14.7% (inactive); with TK-10 renal, 44.4% (inactive) and -22.3% (active); with CAKI-1 renal, 67.1% (inactive) and 0.578% (active). Further, the growth in the assay with A498 renal is -24.1% (active) and -36.2% (active); in the assay with CCRF-CEM leukemia it was 52.8% (inactive) and 12.2% (inactive); with MOLT-4 leukemia, 52.2% (inactive) and 8.79% (active).
As for `CC(C)C(=O)Nc1ccc([N+](=O)[O-])c(C(F)(F)F)c1`, the growth in the assay with HT29 colon was 106% (inactive) and 115% (inactive); in the assay on SNB-75 CNS, 113% (inactive) and 92% (inactive); with U251 CNS, 98.3% (inactive) and 96.7% (inactive); in the assay with PC-3 prostate, 69.5% (inactive) and 100% (inactive); in the assay with SK-MEL-5 melanoma, 85.2% (inactive) and 98.4% (inactive); with UACC-62 melanoma it was 74.9% (inactive) and 80% (inactive). The growth in the assay on LOX IMVI melanoma was 90% (inactive) and 93.2% (inactive); in the assay with SK-MEL-2 melanoma, 111% (inactive) and 28.9% (inactive); in the assay with EKVX NSCLC, 51.4% (inactive) and 86.1% (inactive); in the assay on SN12C renal, 65.3% (inactive) and 88% (inactive); in the assay on UO-31 renal, 76.1% (inactive) and 71.9% (inactive); in the assay on TK-10 renal, 94.5% (inactive) and 111% (inactive). Further, the growth in the assay on ACHN renal is 98.4% (inactive); in the assay on A498 renal it was 84.4% (inactive) and 96% (inactive); with CCRF-CEM leukemia, 75.4% (inactive) and 109% (inactive); in the assay on MOLT-4 leukemia it was 76.8% (inactive) and 97.8% (inactive).
As for `O=C(N/N=C/c1ccc2c(c1)OCO2)c1ccncc1`, the growth with HT29 colon is 101% (inactive) and 105% (inactive); in the assay on SNB-75 CNS it was 77.9% (inactive) and 98.4% (inactive); in the assay on U251 CNS, 104% (inactive); in the assay on PC-3 prostate it was 104% (inactive) and 88.5% (inactive); in the assay on SK-MEL-5 melanoma, 105% (inactive); in the assay with UACC-62 melanoma it was 91.3% (inactive) and 97.5% (inactive). Moreover, the growth is 97.4% (inactive) and 101% (inactive) in the assay with LOX IMVI melanoma; 103% (inactive) and 106% (inactive) with SK-MEL-28 melanoma; 110% (inactive) and 108% (inactive) in the assay on SK-MEL-2 melanoma; 104% (inactive) and 101% (inactive) with EKVX NSCLC; 94.4% (inactive) and 98.4% (inactive) in the assay with SN12C renal; 82.8% (inactive) and 79.4% (inactive) in the assay with UO-31 renal. For the same compound, the growth in the assay with TK-10 renal was 91.2% (inactive) and 111% (inactive); in the assay on ACHN renal, 107% (inactive) and 103% (inactive); with CAKI-1 renal, 97.2% (inactive) and 97.5% (inactive); with A498 renal, 98% (inactive) and 94% (inactive); in the assay with CCRF-CEM leukemia it was 113% (inactive) and 101% (inactive); in the assay with MOLT-4 leukemia, 133% (inactive).
As to `O=C1NC(=O)C2(CCc3ccccc32)N1` (stereo not drawn), the growth is 104% (inactive) and 109% (inactive) in the assay with HT29 colon; 96.2% (inactive) and 94.1% (inactive) in the assay with SNB-75 CNS; 96.2% (inactive) and 103% (inactive) with SNB-19 CNS; 109% (inactive) and 99% (inactive) with U251 CNS; 133% (inactive) and 88.2% (inactive) in the assay on PC-3 prostate; 99.4% (inactive) and 108% (inactive) in the assay with SK-MEL-5 melanoma. In addition, the growth with LOX IMVI melanoma is 103% (inactive) and 95.7% (inactive); with SK-MEL-28 melanoma, 123% (inactive); in the assay on SK-MEL-2 melanoma it was 129% (inactive) and 51.4% (inactive); in the assay on EKVX NSCLC, 103% (inactive) and 99.9% (inactive); with SN12C renal, 104% (inactive) and 95.1% (inactive); with UO-31 renal, 101% (inactive) and 85.3% (inactive). In addition, the growth in the assay on TK-10 renal was 105% (inactive) and 99.5% (inactive); in the assay with ACHN renal it was 111% (inactive) and 96.7% (inactive); in the assay on CAKI-1 renal, 98.4% (inactive) and 89.7% (inactive); in the assay with A498 renal it was 94.4% (inactive); in the assay with CCRF-CEM leukemia, 118% (inactive) and 94.2% (inactive); with MOLT-4 leukemia, 101% (inactive) and 83.3% (inactive).
Turning to `Cc1ccc2c(sc(-c3ccc4c(c3)sc(-c3ccc5c(c3)sc(-c3ccc(N(C)C)cc3)[n+]5C)[n+]4C)[n+]2C)c1S(=O)(=O)O` (tested in a mixture with another compound), the growth in the assay with UACC-62 melanoma was 48.6% [100 µM] (inactive) and 10.5% [100 µM] (inactive); in the assay on TK-10 renal, 106% [100 µM] (inactive) and 47.3% [100 µM] (inactive).
In the case of `COC(=O)c1ccc(NC(=O)O/N=C(\Cl)C(C)C)cc1`, the growth in the assay on UACC-62 melanoma was -90.3% [100 µM] (active) and -100% [100 µM] (active); in the assay on TK-10 renal, -100% [100 µM] (active).
For `CC(C)=CC(O)C/C(C)=C/CC/C(C)=C/CCC1(C)C(CCCO)/C(=C(/C)C=O)CCC1(C)O` (stereo not drawn), the growth in the assay with UACC-62 melanoma is -21.5% [100 µM] (active) and 2.9% [100 µM] (active); with TK-10 renal, 49.7% [100 µM] (inactive) and 9.22% [100 µM] (active).
Take `COC(=O)c1cnn2c1n[n+]([O-])c1ccccc12`: the growth in the assay on UACC-62 melanoma is 72.4% [100 µM] (inactive) and -65.7% [100 µM] (active); in the assay with TK-10 renal, 126% [100 µM] (inactive) and 78.8% [100 µM] (inactive).
For the compound `O=C1NC(N/N=C\C(O)C(O)C(O)C(O)CO)=N/C1=C\c1ccc(Cl)cc1` (stereo not drawn), the growth in the assay on UACC-62 melanoma is -24.3% [100 µM] (active) and -100% [100 µM] (active); in the assay on TK-10 renal, 47.7% [100 µM] (inactive) and -100% [100 µM] (active).
In the case of `NC(=O)CC1OC(=O)Cc2cc3c(c(O)c21)C(=O)c1c(O)cccc1C3=O` (stereo not drawn), the growth with UACC-62 melanoma is 67.9% [100 µM] (inactive); in the assay with TK-10 renal, 57.5% [100 µM] (inactive).
As to `O=C1C=CC=C/C1=C1\N=C(c2ccccc2OCC(=O)c2ccc(Br)cc2)SS1`, the growth in the assay with UACC-62 melanoma was 48.5% [100 µM] (inactive) and 35.3% [100 µM] (inactive); in the assay on TK-10 renal it was 65.8% [100 µM] (inactive) and 57.6% [100 µM] (inactive).
